Where “and” joins values, the source holds several entries; their conditions need not be identical. Identical values can stand only once. Results filed as inconclusive are left out. Calls of active or inactive are those of the source. Unless noted, no stated cut-off is given here; in the data, active means inhibition above about 80%; inactive means the rest.
Experiments:
[1] = viability loss in pontine glioma line – cell-based, SU-DIPG-XXV, MIPE5.0, CellTiter-Glo, qHTS, dose response (AID 1347065; cut-off not given, nearly all actives have AC50 up to about 26 µM;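 further: cells exposed to compound for 48 hours before ATP readout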); settings: CellTiter-Glo ATP luminescence
[2] = growth inhibition of DIPG cells – cell-based, MIPE4.0 library, CellTiter-Glo luminescence, qHTS (AID 1347066; cut-off not given, nearly all actives have AC50 up to about 30 µM;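 further: cells exposed to compound for 48 hours before readout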); settings: SU-DIPG-VI viability, CellTiter-Glo ATP luminescence
[3] = liver-stage malaria parasite load reduction – cell-based, known kinase inhibitor set, luminescence, hepatoma host viability (AID 624392; call rule not given here;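 further: infected cells incubated roughly two days before readout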); settings: Plasmodium liver stage in hepatoma cells, luciferase luminescence, concentration not given here; liver cell % of control: measured here: host liver cell viability; parasite % of control: stronger effect = lower value
[4] = viability loss in pontine glioma line – cell-based, SU-DIPG-XIII, MIPE4.0, CellTiter-Glo, qHTS, dose response (AID 1347061; cut-off not given, nearly all actives have AC50 up to about 37 µM;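 further: cells exposed to compound for 48 hours before readout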); settings: CellTiter-Glo ATP luminescence
[5] = JHH-DIPG-1 glioma cell viability, MIPE5.0 library, CellTiter-Glo luminescence, qHTS (AID 1347067; cut-off not given, nearly all actives have AC50 up to about 26 µM;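 further: cells exposed to compound for 48 hours before readout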); settings: JHH-DIPG-1 glioma viability, CellTiter-Glo ATP luminescence
[6] = molecular target: Mitogen-activated protein kinase 7 (Homo sapiens) (UniProt Q13164); experiment: Gal4-ERK5 driven luciferase induction – cell-based, HTS, primary screen (AID 1508626;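 active means luciferase signal above three times the same-plate solvent-only control wells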;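 further: luciferase driven by Gal4-ERK5 fusion binding five Gal4 sites before minimal TATA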); settings: HeLa Gal4-ERK5 transactivation, 18 h, at 5 µM, stronger effect = higher value
[7] = blockers of polyQ-driven CASP3 activation – cell-based (AID 1583); settings: polyglutamine-induced caspase-3 activation, cell assay; stronger effect = higher value;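 tested at 10 µM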
[8] = growth inhibition, single agents and combos, LFS_MB_1R, cell-based, cisplatin or BGB combos, synergistic combos for chromothripsis tumors (AID 1671452); settings: LFS_MB_1R medulloblastoma cells, stronger effect = higher value;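 further: cells exposed for 96 hours before readout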
[9] = growth inhibition, single agents and combos, CRL2098, cell-based, BGB or cisplatin IC20 combos, synergistic combos for chromothripsis tumors (AID 1671454); settings: CRL2098 osteosarcoma cells, drug combinations, stronger effect = higher value;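 further: cells exposed for 96 h before readout; 0% = vehicle DMSO and 100% = killing by high DMSO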
[10] = growth inhibition, single agents and combos, HD-MB03, cell-based, BGB or cisplatin IC20 combos, synergistic combos for chromothripsis tumors (AID 1671455; in the data active means inhibition above about 83%;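 further: 0% = vehicle DMSO and 100% = high DMSO as cytotoxic control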); settings: HD-MB03 medulloblastoma cells, stronger effect = higher value
[11] = growth inhibition, single agents and combos, UWB1.289, cell-based, BGB or cisplatin combos, synergistic combos for chromothripsis tumors (AID 1671456); settings: UWB1.289 ovarian carcinoma cells, stronger effect = higher value;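 further: cells exposed to compound for four days; 0% = vehicle DMSO and 100% = killing by high DMSO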
[12] = growth inhibition, single agents and combos, LFS_MB_2R, cell-based, cisplatin combos, synergistic combos for chromothripsis tumors (AID 1671457); settings: LFS_MB_2R medulloblastoma cells, stronger effect = higher value;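 further: cells exposed to compound for four days before readout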
[13] = growth inhibition, MDA-MB-436, cell-based, BGB or cisplatin combos, synergistic combos for chromothripsis tumors (AID 1671458; call rule not given here;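 further: cells exposed for 96 hours; 0% = vehicle DMSO and 100% = killing by high DMSO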); settings: MDA-MB-436 breast carcinoma growth inhibition, drug combinations, stronger effect = higher value
[14] = UWB1.289_BRCA1 ovarian cancer growth, cell-based, BGB or cisplatin combinations (AID 1671459); settings: UWB1.289 BRCA1 ovarian carcinoma, drug combinations, stronger effect = higher value
[15] = drug combination toxicity in non-malignant astrocytes – cell-based, BGB or cisplatin IC20 combos, cytotoxicity control for chromothriptic childhood tumor combination screen (AID 1671460); settings: Human astrocytes, viability inhibition, drug combinations, at 0.5 µM, stronger effect = higher value;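 further: cells exposed to compounds for 96 hours before viability readout; 0% = vehicle and 100% = killing control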
[16] = BT084 cell growth, single and combined drugs, ICGC_MB145, cisplatin and BGB IC40 combos (AID 1671461); settings: BT084 medulloblastoma cells, drug combinations, stronger effect = higher value;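 further: cells exposed to drugs for 96 hours; 0% = vehicle DMSO and 100% = high DMSO full killing control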
[17] = RCMB18 cell growth, single agent and combined, cisplatin and BGB IC40 combos (AID 1671462); settings: RCMB18 medulloblastoma cells, stronger effect = higher value;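 further: cells exposed to compound for four days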
[18] = CRL1545 cell growth, single agent and combined, cisplatin and BGB IC20 combos (AID 1671464); settings: CRL1545 osteosarcoma cells, stronger effect = higher value;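 further: cells exposed to compound for 96 hours before readout; 0% = vehicle DMSO and 100% = high DMSO killing control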
[19] = measured here: combination with cisplatin, at 0.5 µM
[20] = measured here: combination with cisplatin, at 5 µM

Chain of Mitogen-activated protein kinase 7 (Homo sapiens) (Q13164 whole entry, looked up, the tested form may be a part): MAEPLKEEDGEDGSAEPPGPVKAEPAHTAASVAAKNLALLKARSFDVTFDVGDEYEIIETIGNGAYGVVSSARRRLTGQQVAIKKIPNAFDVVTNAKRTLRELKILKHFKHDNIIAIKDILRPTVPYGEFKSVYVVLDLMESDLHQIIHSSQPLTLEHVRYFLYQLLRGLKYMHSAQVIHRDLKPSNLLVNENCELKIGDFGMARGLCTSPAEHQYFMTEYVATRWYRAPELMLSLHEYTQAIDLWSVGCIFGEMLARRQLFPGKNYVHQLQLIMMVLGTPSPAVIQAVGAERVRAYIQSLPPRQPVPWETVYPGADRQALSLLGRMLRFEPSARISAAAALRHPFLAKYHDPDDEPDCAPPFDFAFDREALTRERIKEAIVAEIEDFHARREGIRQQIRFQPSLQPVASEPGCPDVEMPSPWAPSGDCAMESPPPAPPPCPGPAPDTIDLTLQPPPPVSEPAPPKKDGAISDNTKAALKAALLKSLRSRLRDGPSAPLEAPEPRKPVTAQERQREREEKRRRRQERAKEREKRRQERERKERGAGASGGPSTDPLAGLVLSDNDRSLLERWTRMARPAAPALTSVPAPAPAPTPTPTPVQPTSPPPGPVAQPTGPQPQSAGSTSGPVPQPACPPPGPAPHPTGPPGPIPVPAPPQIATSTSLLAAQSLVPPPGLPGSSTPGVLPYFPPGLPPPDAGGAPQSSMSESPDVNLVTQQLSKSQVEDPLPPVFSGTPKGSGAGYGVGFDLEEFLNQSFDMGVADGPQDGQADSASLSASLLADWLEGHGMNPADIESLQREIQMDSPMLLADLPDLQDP

Oc1ccc(Nc2nc(-c3ccc(Cl)cc3)cs2)cc1
AC50 [1]: 5.9 µM (active)

C=CCc1cccc(/C=N/NC(=O)CN2CCN(Cc3ccccc3)CC2)c1O
AC50 [2]: 16.6 µM (active)

Oc1ccc(-c2nc(-c3ccc(F)cc3)c(-c3ccncc3)[nH]2)cc1
liver cell % of control [3]: 85.2% and 83.2% and 90.8% | parasite % of control [3]: 14.8% (inactive) and 19.2% (inactive) and 29.9% (inactive) | AC50 [4]: 5.9 µM (active) | outcome [2]: inactive

CC(C)C[C@@H](C(=O)N[C@H](C(=O)OC1CCCC1)c1ccccc1)[C@H](O)C(=O)NO
AC50 [2]: 23.5 µM (active) | outcome [5]: inactive

Oc1cc2c(cc1O)C(c1ccccc1)CNCC2 (stereo not drawn)
luciferase signal [6]: 44 AU (inactive)

Cn1cc(C2=C(c3ccc(Cl)cc3Cl)C(=O)NC2=O)c2ccccc21
liver cell % of control [3]: 105% and 92.9% and 90.2% | parasite % of control [3]: 19.2% (inactive) and 24.2% (inactive) and 47.4% (inactive)

N.N.O=C(O)C1(C(=O)O)CCC1.[Pt]
inhibition [7]: -4.65% | inhibition ([8]; at 0.5 µM): -35.7% (inactive) and -31.6% (inactive) | inhibition ([8]; measured here: combination with BGB IC40, at 0.05 µM): -53% and -34.9% | inhibition [8, 19]: -6.08% and -36.3% | inhibition [8, 20]: -14.9% and -37.2% | inhibition ([9]; at 0.5 µM): -63.4% (inactive) and -87.5% (inactive) | inhibition ([9]; measured here: combination with BGB at IC20, at 0.5 µM): -18.4% and -56.5% | inhibition ([9]; measured here: combination with cisplatin at IC20, at 0.5 µM): -78.6% and -134% | inhibition ([10]; at 0.5 µM): -1.12% (inactive) and -17.2% (inactive) | inhibition ([10]; measured here: combo with BGB at IC20, at 0.5 µM): 0.288% and -20.6% | inhibition ([10]; measured here: combo with cisplatin at IC20, at 0.5 µM): 4.09% and -19.6% | inhibition ([11]; at 0.5 µM): -2.74% (inactive) and -5.32% (inactive) | inhibition ([11]; measured here: inhibition with BGB combination, at 0.05 µM): 42.2% and -5.66% | inhibition ([11]; measured here: inhibition with cisplatin combination, at 0.05 µM): -17.5% and -30.7% | inhibition ([12]; at 0.5 µM): -25.7% (inactive) and -8.57% (inactive) | inhibition [12, 19]: -29.8% and -25.9% | inhibition [12, 20]: -19% and -16.7% | inhibition ([13]; at 0.5 µM): -21.7% (inactive) and -6.11% (inactive) | inhibition ([13]; measured here: BGB combination, at 0.5 µM): -33.8% and -15% | inhibition ([13]; measured here: BGB combination, at 5 µM): 3.84% and 2.53% | inhibition ([13]; measured here: cisplatin combination, at 0.5 µM): -26.3% and -12.4% | inhibition ([13]; measured here: cisplatin combination, at 5 µM): 14% and 17.8% | inhibition ([14]; BGB combination, concentration series, at 5 µM): 2.03% and 5.93% | inhibition ([14]; at 0.5 µM): -15.7% (inactive) and -7.62% (inactive) | inhibition ([14]; cisplatin combination, concentration series, at 5 µM): 29.9% and 24.6% | inhibition [15]: -6.9% (inactive) and 14.2% (inactive) | inhibition ([15]; measured here: combo with BGB IC20): -5.7% and 11.6% | inhibition ([15]; measured here: combo with cisplatin IC20): -6.14% and 19.2% | inhibition ([16]; at 0.5 µM): -21% (inactive) and -15.1% (inactive) | inhibition ([16]; cisplatin combination, at 0.5 µM): -2.17% and -35.9% | inhibition ([16]; cisplatin combination, at 5 µM): -41.8% and -20.7% | inhibition ([16]; measured here: BGB IC40 combination 0.05 uM, at 0.05 µM): -10.5% and -37.9% | inhibition ([16]; single agent, at 5 µM): -52.9% and -21.2% | inhibition ([17]; at 0.5 µM): -27.3% (inactive) and -19.1% (inactive) | inhibition ([17]; cisplatin combo, at 5 µM): -0.537% and -4.06% | inhibition ([17]; measured here: BGB IC40 combination, at 0.05 µM): -23.2% and -16.9% | inhibition [17, 19]: -19.3% and -17.8% | inhibition ([17]; single agent, at 5 µM): -46.1% and -19.1% | inhibition ([18]; at 0.5 µM): -31.3% (inactive) and -52.7% (inactive) | inhibition ([18]; measured here: with BGB IC20 combination, at 0.5 µM): -4.25% and -43.2% | inhibition ([18]; measured here: with cisplatin IC20 combination, at 0.5 µM): -44.9% and -60% | inhibition ([18]; single agent, at 0.05 µM): -23.7% and -50.6% | inhibition ([18]; single agent, at 5 µM): 3.56% and 6.67%

CCSC(=N)N
luciferase signal [6]: 16 AU (inactive)

CN1CCc2cccc3c2[C@H]1Cc1ccc(O)c(O)c1-3
luciferase signal [6]: 48 AU (inactive)

Brc1c(Br)c(Br)c2n[nH]nc2c1Br
liver cell % of control [3]: 96.1% | parasite % of control [3]: 91.6% (inactive)

— PubChem BioAssay
